Several values for one entry are separate records, joined by “and”; a condition that tells them apart may be missing. Equal entries are not always repeated. ± gives the standard deviation of the averaged measurements.
The compounds below were run on HCC1569 (assay: cell number relative to DMSO (% of DMSO); higher = more cells (less growth inhibition / toxicity)). Details: concentration: 10 µM; 24 h.
Method in brief: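 Cell number or H1.0 nuclear intensity appears as percent of the plate control, based on the median of replicates. Measurements came from HCC1569 and TDF cells exposed in triplicate to compounds at 10 µM for 24 h at 37 °C, then imaged in six fields per well at ×10. Positional effects were smoothed out of HCC1569 values.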
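Note: TDF denotes transformed human dermal fibroblasts of mesenchymal origin.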

SMILES | cell number
CC(C)C1C(=O)OC2CCN3CC=C(COC(=O)C(C)(O)C1(C)O)C23 (stereo not drawn) [Trichodesmine] | 99.6
CC(O)(CS(=O)(=O)c1ccc(F)cc1)C(=O)Nc1ccc(C#N)c(C(F)(F)F)c1 (stereo not drawn) [Bicalutamide] | 99.1
Br.CC(Cc1ccc(O)cc1)NCC(O)c1cc(O)cc(O)c1 (stereo not drawn) [Fenoterol hydrobromide] | 104
NC(Cn1oc(=O)[nH]c1=O)C(=O)O (single isomer, unassigned; (+)) [(+)-Quisqualic acid] | 101
COc1ccc2c(c1OC)C(=O)OC2C1c2cc3c(cc2CCN1C)OCO3 (single isomer, unassigned; (+)) [(+)-Hydrastine] | 98.7
CNc1ccc2oc(CC3OC4(CCC3C)OC(C(C)C(=O)c3ccc[nH]3)C(C)CC4C)nc2c1C(=O)O (stereo not drawn) [Calcimycin] | 43.8
CCC=CCC(C=CC=CCC=CCC=CCCCC(=O)O)OO (stereo not drawn) | 101
Cl.Cl.Clc1ccc(N2CC3CCC(C2)N3)nn1 | 103
Nc1ncnc2c1ncn2C1OC(COP(=O)(O)CP(=O)(O)OP(=O)([O-])[O-])C(O)C1O.[Li+].[Li+] (stereo not drawn) [alpha,beta-Methylene adenosine 5'-triphosphate dilithium] | 102
Cc1cc2c(C(C)C)c(O)c(O)c(C=O)c2c(O)c1-c1c(C)cc2c(C(C)C)c(O)c(O)c(C=O)c2c1O [Gossypol] | 80.6 ± 22
C#C[C@]1(O)CC[C@H]2[C@@H]3CC[C@H]4Cc5nc6nc7ccccc7n6cc5C[C@]4(C)[C@H]3CC[C@@]21C | 74.8
COC(=O)c1cc2c(cn1)[nH]c1ccccc12 [Methyl beta-carboline-3-carboxylate] | 98.8
COC1C(O)C(C)OC(OC2CCC3(C=O)C(CCC4C3CCC3(C)C(C5=CC(=O)OC5)CCC43O)C2)C1O (stereo not drawn) [Peruvoside] | 52.3
CCN1CC2(C)CCC(OC)C34C5CC6CCC(O)(C5C(=O)O6)C(C(O)C23)C14 (stereo not drawn) [Heteratisine] | 103
C[N+](C)(C)CC#CCOC(=O)Nc1cccc(Cl)c1.[Cl-] | 103
COCC1OC(=O)c2coc3c2C1(C)C1=C(C3=O)C2CCC(=O)C2(C)CC1OC(C)=O (stereo not drawn) [Wortmannin] | 43.3
CNCCc1c[nH]c2ccc(O)cc12.O=C(O)C(=O)O [N-omega-Methyl-5-hydroxytryptamine oxalate salt] | 101
Br.CCCN(CCC)CCc1ccc(O)c(O)c1 [Dipropyldopamine hydrobromide] | 97.9
Cl.Cl.c1ccc(CCCN2CCN(CCOC(c3ccccc3)c3ccccc3)CC2)cc1 | 98.6

SMILES | cell number
CN1CC(C(=O)NC2(C)OC3(O)C4CCCN4C(=O)C(Cc4ccccc4)N3C2=O)CC2c3cccc4[nH]cc(c34)CC21.CS(=O)(=O)O (stereo not drawn) [Dihydroergotamine methanesulfonate] | 102
Cl.Clc1cc(I)cc(Cl)c1NC1=NCCN1 [p-Iodoclonidine hydrochloride] | 102
CC(C)C1(NC(=O)C2CC3c4cccc5[nH]cc(c45)CC3N(C)C2)OC2(O)C3CCCN3C(=O)C(Cc3ccccc3)N2C1=O.CS(=O)(=O)O (stereo not drawn) [Dihydroergocristine mesylate] | 100
CNC(=O)Oc1ccc2c(c1)C1(C)CCN(C)C1N2C (single isomer, unassigned; (-)) [(-)-Physostigmine] | 98.8
NC(=O)CN1CC(O)CC1=O (stereo not drawn) [Oxiracetam] | 101
CC(C)C1(NC(=O)C2C=C3c4cccc5[nH]cc(c45)CC3N(C)C2)OC2(O)C3CCCN3C(=O)C(Cc3ccccc3)N2C1=O (stereo not drawn) [Ergocristine] | 102
CCC(C(N)=O)N1CCCC1=O (stereo not drawn) [Levetiracetam] | 102
C=CCN1CCC23c4c5ccc(O)c4OC2C(=NN=C2CCC4(O)C6Cc7ccc(O)c8c7C4(CCN6CC=C)C2O8)CCC3(O)C1C5 (stereo not drawn) [Naloxonazine] | 99.6
Br.C#CCOC(=O)C1=CCCN(C)C1 [Arecaidine propargyl ester hydrobromide] | 100
CS(=O)(=O)O.Oc1ccc2c3c1OC1c4oc5ccccc5c4CC4(O)C(C2)N(CC2CC2)CCC314 (stereo not drawn) [Naltriben methanesulfonate] | 98.1
COC1=CC2C3Cc4ccc(OC)c(O)c4C2(CCN3C)CC1=O (stereo not drawn) [Sinomenine] | 101
CC1OC(=O)C2CC3CCCCC3C(C=CC3CCCC(C)N3C)C12 (single isomer, unassigned; (+)) [(+)-Himbacine] | 102
O=C1NC(=O)c2c1c1c3ccccc3n3c1c1c2c2ccccc2n1C1CCC3O1 | 77.9 and 77.4
Cl.NCCc1ccc(O)cc1 [4-Hydroxyphenethylamine hydrochloride] | 96.2
CCCn1c(=O)c2[nH]c(C3CCCC3)nc2n(CCCOC(=O)c2ccc(S(=O)(=O)F)cc2)c1=O | 99.7
C[N+]1(C)C2CCC1CC(OC(=O)c1c[nH]c3ccccc13)C2.[I-] (stereo not drawn) [3-Tropanylindole-3-carboxylate methiodide] | 100
CCCCCN(C)CCC(O)(P(=O)([O-])O)P(=O)(O)O.[Na+] | 99.5
CCOC(=O)c1ncn2c1C1CCCN1C(=O)c1cc(OC)ccc1-2 (stereo not drawn) | 103
CCN1CC2(COC)CCC(O)C34C5CC6C(OC)CC(O)(C(CC23)C14)C5C6OC(C)=O (stereo not drawn) [Condelphine] | 101
